Compounds with a hit are over-represented: about 1.2% of the library has one in this group of screens.
BH1578 lux ind: quorum light induction in luxS cqsA deficient V. cholerae | V. cholerae BH1578 lux reporter, luminescence, 6 h | activation, % at 18.7 µM | 350,000 tested, 0.16% active; in the data active means activation mostly above about 9.7%, no sharp cut-off
PfHsp40 rescue: restores yeast growth despite PfHsp40 toxicity. S. cerevisiae expressing PfHsp40, growth rescue, ATP luminescence. growth rescue, % at 12.5 µM. 340,000 tested, 0.68% active. AID 504582; in the data active means growth rescue above about 28%, passing the limit was not always enough;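 further: yeast W303a lacking pdr1 and pdr3 grown in galactose medium; growth measured after three days at 30 °C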
TcdB GH inh: inhibitors of Clostridioides difficile toxin B glycohydrolase. TcdB glycohydrolase enzymatic assay, plate reader. inhibition, % at 9.99 µM. P18177. 350,000 tested, 0.24% active. AID 652162; in the data active means inhibition above about 10%
Target sequence (P18177 whole entry, looked up): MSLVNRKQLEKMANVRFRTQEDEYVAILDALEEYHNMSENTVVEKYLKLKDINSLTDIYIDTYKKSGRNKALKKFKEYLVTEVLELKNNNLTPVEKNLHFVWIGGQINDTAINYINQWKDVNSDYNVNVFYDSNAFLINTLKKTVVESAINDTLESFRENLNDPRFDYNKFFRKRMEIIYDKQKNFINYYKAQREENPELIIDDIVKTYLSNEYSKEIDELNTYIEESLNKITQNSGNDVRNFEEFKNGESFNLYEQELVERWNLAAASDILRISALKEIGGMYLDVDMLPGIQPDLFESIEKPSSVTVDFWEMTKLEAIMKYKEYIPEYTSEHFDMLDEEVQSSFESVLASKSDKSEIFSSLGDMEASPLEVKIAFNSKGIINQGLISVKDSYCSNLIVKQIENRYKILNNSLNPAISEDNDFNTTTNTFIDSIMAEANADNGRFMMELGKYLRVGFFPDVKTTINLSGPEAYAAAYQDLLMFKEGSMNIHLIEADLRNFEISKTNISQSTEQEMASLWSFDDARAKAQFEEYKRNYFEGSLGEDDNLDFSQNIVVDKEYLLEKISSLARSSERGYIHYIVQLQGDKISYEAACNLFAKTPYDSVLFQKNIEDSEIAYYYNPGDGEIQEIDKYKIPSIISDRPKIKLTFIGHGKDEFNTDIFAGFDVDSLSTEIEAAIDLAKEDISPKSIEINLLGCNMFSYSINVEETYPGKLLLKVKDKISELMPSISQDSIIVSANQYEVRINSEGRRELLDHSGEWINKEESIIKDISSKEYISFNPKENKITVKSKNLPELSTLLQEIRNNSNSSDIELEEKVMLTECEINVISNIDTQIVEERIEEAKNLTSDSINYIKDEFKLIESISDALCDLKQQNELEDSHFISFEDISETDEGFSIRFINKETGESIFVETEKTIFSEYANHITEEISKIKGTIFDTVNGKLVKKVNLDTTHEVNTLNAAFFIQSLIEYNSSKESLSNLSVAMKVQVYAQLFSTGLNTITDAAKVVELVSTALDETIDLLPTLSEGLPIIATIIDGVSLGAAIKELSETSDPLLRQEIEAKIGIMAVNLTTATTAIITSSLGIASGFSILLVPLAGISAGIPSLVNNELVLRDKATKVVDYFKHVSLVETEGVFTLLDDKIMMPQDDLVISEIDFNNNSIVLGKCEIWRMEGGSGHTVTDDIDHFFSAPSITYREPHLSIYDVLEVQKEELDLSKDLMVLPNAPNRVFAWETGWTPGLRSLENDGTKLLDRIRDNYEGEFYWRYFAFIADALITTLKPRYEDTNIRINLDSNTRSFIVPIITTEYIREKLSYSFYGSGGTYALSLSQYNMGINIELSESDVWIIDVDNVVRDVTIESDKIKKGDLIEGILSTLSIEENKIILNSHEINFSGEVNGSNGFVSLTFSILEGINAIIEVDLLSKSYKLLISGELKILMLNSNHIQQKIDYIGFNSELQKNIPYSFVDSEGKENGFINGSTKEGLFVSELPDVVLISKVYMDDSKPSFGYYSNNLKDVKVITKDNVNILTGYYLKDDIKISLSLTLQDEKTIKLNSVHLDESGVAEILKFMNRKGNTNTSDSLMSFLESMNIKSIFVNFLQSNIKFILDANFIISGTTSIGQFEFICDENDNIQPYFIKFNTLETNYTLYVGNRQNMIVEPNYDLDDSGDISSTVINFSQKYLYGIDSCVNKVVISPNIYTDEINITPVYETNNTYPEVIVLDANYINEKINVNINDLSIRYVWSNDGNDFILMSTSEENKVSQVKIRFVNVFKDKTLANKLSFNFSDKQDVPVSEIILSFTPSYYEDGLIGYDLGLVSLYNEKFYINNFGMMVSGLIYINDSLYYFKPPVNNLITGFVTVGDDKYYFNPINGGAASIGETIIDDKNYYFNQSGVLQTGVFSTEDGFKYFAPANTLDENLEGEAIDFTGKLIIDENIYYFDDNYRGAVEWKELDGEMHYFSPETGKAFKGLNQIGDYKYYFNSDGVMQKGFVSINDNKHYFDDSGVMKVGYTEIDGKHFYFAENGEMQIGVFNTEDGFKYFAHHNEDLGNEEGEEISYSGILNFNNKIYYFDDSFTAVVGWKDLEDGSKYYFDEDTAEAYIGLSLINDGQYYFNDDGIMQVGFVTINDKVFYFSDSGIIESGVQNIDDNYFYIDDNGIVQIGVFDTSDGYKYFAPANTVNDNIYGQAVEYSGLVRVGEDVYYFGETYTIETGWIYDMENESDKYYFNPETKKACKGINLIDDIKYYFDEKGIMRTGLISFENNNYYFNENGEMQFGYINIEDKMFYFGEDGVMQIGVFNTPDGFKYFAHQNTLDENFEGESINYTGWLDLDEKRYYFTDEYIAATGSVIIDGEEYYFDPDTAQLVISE
DUSP3 inh: inhibitors of human VHR1 phosphatase (DUSP3). P51452. recombinant VHR phosphatase, pNPP absorbance. inhibition, % at 13.3 µM. 290,000 tested, 0.52% active. AID 1654; in the data active means inhibition above about 50%
Y pestis TopoI: inhibitors of Yersinia pestis topoisomerase I | Y. pestis Topo-I cleavage product accumulation, plate reader | activity, % at 10 µM | 360,000 tested, 0.064% active | AID 504884; in the data active means activity above about 50%, passing the limit was not always enough
Mtb BioA inh: blocks M. tuberculosis BioA enzyme activity; inhibition, % at 9.99 µM; purified M. tuberculosis BioA enzyme, plate reader; 360,000 tested, 0.096% active; AID 602481; in the data active means inhibition above about 40%
Active calls of the source: *; i = inactive; · = no result given.

SMILES	BH1578 lux ind	PfHsp40 rescue	TcdB GH inh	DUSP3 inh	Y pestis TopoI	Mtb BioA inh
CCn1c(O)c(N=NC(=O)CNC(=O)Cc2ccccc2)c2ccccc21	0	0	1	-24	-5	0
Cn1c(O)c(C=Nc2ccc(N3CCOCC3)cc2)c(=O)n(C)c1=S	i	68*	0	21	1	·
CC1CCN(c2nc3c(=O)[nH]c(N)nc3n2[C@@H]2O[C@H](CO)[C@@H](O)[C@H]2O)CC1	0	0	0	10	-7	-4
Nc1ccn(Cc2ccccc2)n1	i	1	0	5	0	·
OCC1(CC2CCCCO2)CCN(C/C=C/c2ccccc2)CC1 (stereo not drawn)	0	-2	1	-4	1	-1
Cn1c(O)c(N=NC(=O)CNC(=O)c2ccccc2)c2cc(Br)ccc21	0	0	-1	43	22	-1
O=C(Nc1cccc(C(F)(F)F)c1)Oc1ccc(Cl)c2cccnc12	-1	125*	1	18	-10	0
CCCCCCCN1C(N(C)C)=NC[C@@H]1Cc1ccccc1	1	2	13*	·	11	3
CCCCNC1=NCCS1	2	0	-1	2	0	·
COc1ccc(Cl)cc1C(=O)CSc1nnnn1C1CCCCC1	i	7	·	-1	4	2
CC(=O)NC[C@H]1[C@H](c2ccc(C3=CCCC3)cc2)[C@H](CO)N1C(=O)NC(C)C	·	·	·	·	·	-3
CCn1c(O)c(C=Nc2ccc(N3CCOCC3)cc2)c(=O)n(CC)c1=S	0	5	·	-4	-5	-6
O=C(O)C1C2CCC(C2)C1C(=O)NCCc1ccc(F)cc1 (stereo not drawn)	0	0	-1	26	2	0
Cc1ccc(C(C)NC(=O)c2cc(C)oc2C)cc1 (stereo not drawn)	-1	48*	·	-4	2	2
Cc1c(/C=N/NC(=O)c2cccnc2)c2ccccc2n1Cc1ccccc1	-1	-1	-1	20	28	6
COc1cc([N+](=O)[O-])cc(/C=N/NC(=O)c2cncc(Br)c2)c1O	i	780*	-3	45	2	0
Cc1ccccc1Nc1ccc2nonc2c1[N+](=O)[O-]	-10	-2	0	6	1	-1
CC(C)c1cc(C(N)=O)c(NC(=O)C2CCC2)s1	i	-1	2	16	-8	·
CCCCNc1c(-c2ccc(OC)c(Sc3ccc(OC)cc3)c2)nc2cnccn12	i	0	0	·	29	-1
O=C(Cc1ccncc1)N1CC[C@@H]2[C@H](CO)Nc3ccc(Br)cc3[C@@H]21	·	·	·	·	·	16
CN(C)c1cccc(C(=O)N/N=C/c2ccsc2)c1	0	1	·	37	-1	·
CC(C)n1c(O)c(C2c3cc(Cl)ccc3Oc3[nH]c(=O)n(C(C)C)c(=O)c32)c(=O)[nH]c1=O (stereo not drawn)	i	281*	·	49	3	-3
O=C(N1CCN(c2ccccc2)CC1)C(F)(F)C(F)(F)F	i	0	·	-5	-1	·
c1ccc(Nc2cccc(Nc3ccccc3)c2)cc1	0	69*	·	-19	-2	·
O=C(C[C@@H]1CC[C@H]2[C@@H](COC[C@H](O)CN2C(=O)c2ccccn2)O1)NC1CCC1	·	·	17*	·	·	-2
SMILES	BH1578 lux ind	PfHsp40 rescue	TcdB GH inh	DUSP3 inh	Y pestis TopoI	Mtb BioA inh
O=C(O)c1ccccc1NS(=O)(=O)c1cccc(-n2sc3ccccc3c2=O)c1	0	407*	-1	21	-9	1
O=S(=O)(NC1CC2CCC1C2)c1ccc(Br)cc1 (stereo not drawn)	-1	67*	0	34	-11	-3
CCCCCCCCCCn1c2c(c(=N)c3c1CCC3)CCC2	i	291*	·	26	21	10
O=C(CN1C(=O)COc2ccc(Cl)cc21)NCC1CCCO1 (stereo not drawn)	i	0	1	54*	-1	-1
CCOc1ccc(N/C(SC)=C(/C#N)C(N)=O)cc1	-4	1	·	18	10	0
CCCCC(CC)COC(=O)c1ccccc1C(=O)OCC(CC)CCCC (stereo not drawn)	-1	2	1	·	61*	0
C[C@@H]1CCCCO[C@H](CN(C)Cc2ccncc2)[C@@H](C)CN([C@H](C)CO)C(=O)c2cc(NS(=O)(=O)c3cccs3)ccc2O1	·	·	-1	·	·	8
Cc1cc([N+](=O)[O-])nn1CC(=O)N(C)Cc1ccccc1	-1	0	1	20	3	0
CC(C)(C)c1ccc(C(=O)NC(=S)NNC(=O)c2cccs2)cc1	0	465*	·	-11	5	2
CCOCCCNC(=O)c1ccccc1SC	-1	1	·	8	-3	-2
CC(=O)c1c(C)[nH]c(C(=O)OCc2ccccc2)c1C	4	1	1	-8	-3	16
COc1cc2nc(N3CCNCC3)nc(N)c2cc1OC	-11	186*	·	-5	-5	·
Cc1onc(-c2c(F)cccc2Cl)c1C(=O)Nc1nc2c(s1)CCCC2	-3	-1	2	26	13	1
O=C(COC(=O)c1ccc([N+](=O)[O-])o1)NCCCc1ccccc1	i	45*	0	·	-3	2
C[C@@H](C(=O)NCc1ccccc1)N1C(=O)C2CC=CCC2C1=O (stereo partly drawn)	25*	-1	·	-6	1	-1
C[C@H]1CN([C@@H](C)CO)C(=O)c2c(c3ccccc3n2C)-c2ccccc2CO[C@H]1CN(C)C	·	·	11*	·	·	1
C=C1CCC(O)C2(C)CCC3C(C)C(=O)OC3C12O (stereo not drawn)	i	-1	1	·	-2	-1
CC(C)CN(C(=O)COC(=O)c1cc2ccccc2cc1O)c1c(N)n(Cc2ccccc2)c(=O)[nH]c1=O	-1	0	1	·	80*	-2
CCOC(=O)N1CCC(NC(=O)c2cc(COc3ccc(F)cc3Cl)on2)CC1	0	0	1	24	-1	-4
CCOc1ccc(N2C(=O)CC(N3CCN(c4ccc(C(=O)c5ccncc5)cc4)CC3)C2=O)cc1 (stereo not drawn)	i	0	·	·	82*	-2
CCOC(=O)CC(=O)CSc1nc2c(c(C)c1C#N)CCC2	i	31*	·	-8	-1	·
O=C(O)CSC1CC(=O)N(c2cccc(Cl)c2)C1=O (stereo not drawn)	0	-1	·	4	2	1
C/C(=N\NC(=S)NCc1ccccc1)c1cccc(Br)c1	0	136*	1	-10	28	·
CCOc1cccc(/C=N/NC(=O)c2cc(-c3cccn3C)n[nH]2)c1O	0	36*	-5	10	-3	·
O=c1[nH]c(-c2ccccn2)nc2sc(-c3ccccc3)cc12	·	177*	1	6	-10	·

Screening results from PubChem BioAssay.
